hcDAF12 agonist: H. contortus DAF-12 nuclear receptor activators, primary screen, cell-based, luminescence, HEK293, lit1-tk-luc reporter | HEK293 hcDAF-12 lit1-tk-luc reporter; 0% DMSO, 100% Δ7-dafachronic acid | activation, % at 6.8 µM | actives 1.4% (n = 370,000) | AID 652067, 2013;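 active = activation above the mean of all tested compounds plus 3 SD, cut at about 5.5% in these data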
hgDAF-12 ag: H. glycines DAF-12 receptor agonists, primary screen, cell-based, luminescence, HEK293, GAL4 fusion, UAS-luciferase | Nuclear hormone receptor DAF-12 (Heterodera glycines), GAL4 fusion | HEK293 GAL4-hgDAF12 UAS-luciferase reporter, agonist luminescence; normalized to butyrate control | activation, % at 6.8 µM | actives 1.8% (n = 370,000) | AID 687014, 2013;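 active = activation above a cutoff set at the mean of all screened compounds plus 3 SD, cut at about 10% in these data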
AHR act: AHR activators, primary screen, cell-based, luminescence, luciferase reporter, human; AHR-responsive luciferase reporter cells; activation, % at 5 µM; actives 2.5% (n = 320,000); AID 2796, 2010; in the data active = activation above about 47%
DAX1 inh-1: DAX1 (NR0B1) inhibitors, primary screen, cell-based, HEK293, Gal4-DAX1, luciferase luminescence. inhibition, % at 6.75 µM. actives 0.99% (n = 340,000). HEK293 Gal4-DAX1 luciferase reporter;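 active = inhibition above the mean over all tested compounds plus 3 SD, cut at about 4.2% in these data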;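 note: inhibition shows as a rise in luminescence from relieved DAX1 repression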
ssDAF-12 act: S. stercoralis DAF-12 nuclear receptor activators, primary screen, cell-based, luminescence, HEK293, GRIP1 co-expression, lit1-tk-luc | activation, % at 6.8 µM | HEK293 ssDAF-12/GRIP1 lit1-tk-luc reporter; % of 3 µM dafachronic acid response | AID 652126, 2013 | Nuclear hormone receptor DAF-12 (Strongyloides stercoralis) | actives 1% (n = 370,000);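 active = activation above the mean over all tested compounds plus 3 SD, cut at about 0.9% in these data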
DAX1 inh-2: DAX1 (NR0B1) inhibitors on StAR promoter, primary screen, cell-based, luminescence, SF-1 (NR5A1), full-length DAX-1 | HEK293T StAR-luciferase reporter, SF-1/DAX-1 repression relief | actives 1.1% (n = 370,000) | inhibition, % at 6.8 µM;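 active = inhibition above the mean over all tested compounds plus 3 SD, cut at about 3.6% in these data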;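 note: higher inhibition means more luminescence from relief of DAX-1 repression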
Of the large screens only hits and unclear results are named; the others gave an inactive call; ! = a repeat was not active. Shown are actives, neighbours in structure and some others; about 5.7% of the full set was active somewhere.

Clc1nn2cnnc2c2ccccc12	DAX1 inh-1 6.2
CCOC(=O)CC(=O)CSc1nc2ccc(C)cc2cc1C#N	hgDAF-12 ag 11, DAX1 inh-1 6.7, ssDAF-12 act 0.9, DAX1 inh-2 3.8
COc1cccc(/C=N/NC(=O)C(=O)N/N=C/c2cccc(OC)c2OC)c1OC	none
Cc1cc(Nc2cc(C(F)(F)F)cc(C(F)(F)F)c2)cc(=O)n1-c1cc(C(F)(F)F)cc(C(F)(F)F)c1	none (no result: AHR act, DAX1 inh-1)
Clc1ccc2nc(SCc3nnc(-c4ccccc4)o3)[nH]c2c1	none
O=C(CSc1nc2ccc(Cl)cc2[nH]1)Nc1ccc2[nH]c(=O)[nH]c2c1	ssDAF-12 act 1.0
OCCN(CCO)c1ncnc2c1oc1ccc(Br)cc12	AHR act 71.5
O=S(=O)(Nc1ccc(-c2cn3c(n2)SCC3)cc1)c1ccccc1F	none
CN(Cc1c(F)cccc1Cl)C(=O)CCc1c[nH]c2ccccc12	DAX1 inh-1 6.2
COC(=O)N/N=C/c1cn(Cc2ccc(F)cc2)c2ccccc12	none
O=C(CCCCCN1C(=O)c2ccccc2C1=O)Nc1ccccc1	none
Cc1ccc(S(=O)(=O)N2CCN(c3nc(CN4CCCC4)nc4sc(C)c(C)c34)CC2)cc1	none
O=C(NCCOc1ccccc1)c1ccccc1Cl	hgDAF-12 ag 12
C[C@@H]1CN([C@@H](C)CO)C(=O)CCCn2cc(nn2)CO[C@H]1CN(C)C(=O)Nc1ccc(-c2cccs2)cc1	none (no result: AHR act, DAX1 inh-1)
COc1ccc(NC(=O)Nc2cccc3ccccc23)cc1OC	none
Cc1ccsc1/C=N/Nc1ncc(Cl)cc1Cl	hgDAF-12 ag 11
Cc1ccn2c(NCc3ccc4c(c3)OCO4)c(-c3ccc(O)cc3)nc2c1	AHR act 66.0
CN1c2ccsc2/C(=N/Nc2ccccc2)CS1(=O)=O	AHR act 74
COc1ccc(CNS(=O)(=O)c2cc(Br)ccc2Br)c(OC)c1	none (no result: AHR act, DAX1 inh-1)
Cc1scc(C(=O)N/N=C/c2ccco2)c1C	none
CCn1cnc2sc(C(=O)Nc3ccc4c(c3)OCO4)c(C)c2c1=O	hgDAF-12 ag 13
CC(=O)Cc1nsc(Nc2ccc(F)cc2)n1	none
O=C(Nc1ccccc1)c1ncoc1-c1ccc(Cl)cc1	AHR act 56.9
CCOc1cc(/C=N/NC(=O)Cc2ccc(C(F)(F)F)cc2[N+](=O)[O-])c(Br)cc1OC	none
COc1ccc(-c2nn(-c3ccccc3)cc2CO)cc1OC	AHR act 51
CCCOc1cccc(C(=O)Nc2cccc(NC(=O)c3ccco3)c2)c1	AHR act 47.7
CCOC(=O)C1(CC2CCCCO2)CCN(Cc2nc3ccccc3nc2C)CC1 (configuration not stated)	none (no result: DAX1 inh-1)
COc1ccccc1N1CC(C)(C)C(=O)N(C(=O)c2c(F)cccc2Cl)C1=S	none
CCn1c(N)cc(=O)[nH]c1=S	none (no result: AHR act)
C/C(=N\Nc1nc(N)cc(Cl)n1)c1cccc(N)c1	AHR act 65
Cc1sc2ncn(CC(=O)N3CCN(c4ccccc4)CC3)c(=O)c2c1S(=O)(=O)N1CCOCC1	none
Cc1ccsc1C1Nc2ccccc2-c2nc3ccccc3n21 (configuration not stated)	hgDAF-12 ag 11, AHR act 82
CCOC(=O)c1cccc(NC(=O)c2cc(C)nn2-c2ccccc2)c1	none
Cc1cc(=O)oc2cc(OCC(=O)N3CC[C@@]4(O)CCCC[C@H]4C3)ccc12	none
CCc1nc2c(OCc3cc(Cl)cc(Cl)c3)cccn2c1N(C)C(=O)Nc1ccccc1OC	none (no result: AHR act, DAX1 inh-1)
O=C1OCc2cc(NC(=O)C3CCCO3)ccc21 (configuration not stated)	hcDAF12 agonist 5.8
COC(=O)c1ccc(COc2ccccc2/C=C(\C#N)C(=O)Nc2ccc(C)cc2)cc1	hgDAF-12 ag 11, DAX1 inh-2 3.9
CCCNC(=O)C(Cc1ccc(F)cc1)NC(=O)c1ccc(C#N)cc1 (configuration not stated)	none
Cc1ccc(N(CCC#N)C(=O)CSc2nc3ccccc3c(=O)[nH]2)cc1	DAX1 inh-2 3.7
CCC(=O)Nc1ccc(C(=O)CSc2nnc(-c3ccc(NS(=O)(=O)CC)cc3)o2)cc1OC	none
CCOc1ccccc1-c1nc(C(N)=O)c2[nH]c(=O)n(-c3ccc(F)cc3)c2n1	AHR act 72
COCC#Cc1cnc2c(c1)C(=O)N([C@@H](C)CO)C[C@H](C)[C@H](CN(C)C(=O)c1ccc3c(c1)OCO3)O2	none (no result: AHR act, DAX1 inh-1)
Cc1ccc2c(c1)c(C)c(C)n2CC(O)Cn1nnc2ccccc21 (configuration not stated)	none
CCCCNC(=S)N(CCCO)Cc1cc2cc3c(cc2[nH]c1=O)OCCO3	none
Cc1nc(=S)c2c([nH]1)-c1ccccc1CC21CCCCC1	none (no result: DAX1 inh-1)
CC(C)N(Cc1ccccc1)C(=O)COC(=O)c1cc[n+]([O-])cc1	none
COC(C(=O)NNC(=O)Cc1ccc(Cl)cc1)c1ccccc1 (configuration not stated)	DAX1 inh-1 4.3
c1ccc(-c2noc(-c3ccc4c(c3)OCO4)n2)nc1	none
COc1cccc(/C=C2\CCCCC2=O)c1	none
Oc1ccc2ccccc2c1CNc1ccc2ccccc2c1	none (no result: AHR act)
CN1CCN(C(=S)c2ccc([N+](=O)[O-])cc2)CC1	none
CCN(CC)S(=O)(=O)c1cccc(NC(=O)CN2C(=O)NC3(CCC(C)CC3)C2=O)c1 (configuration not stated)	none (no result: AHR act)
Cc1cc(C)nc(-n2nc(C)c(C3(O)C(=O)Nc4ccc(F)cc43)c2N)n1 (configuration not stated)	none
CCCCNc1nc(N(C)c2ccccc2)nc(-n2ccnc2)n1	AHR act 61
CC(C)(C)c1ccc(/C=C/C(=O)N2CCCCC2)cc1	hgDAF-12 ag 11.4, DAX1 inh-2 3.7 (no result: AHR act)
NC(N)=Nc1nc2ccccc2o1	none
CN(C)c1ccc(C2Nc3ccccc3C(=O)N2CCCN2CCOCC2)cc1 (configuration not stated)	none
CCCc1cc(=O)oc2cc(C)cc(OCC(=O)NCc3cccnc3)c12	none
O=C(O)c1ccnc(C(=O)O)c1	DAX1 inh-1 4.5
C[C@@H]1CN([C@H](C)CO)C(=O)CCCn2cc(nn2)CO[C@H]1CN(C)S(=O)(=O)c1ccccc1	none (no result: AHR act)
CCOc1ccccc1N1C(=O)CC(Sc2n[nH]c(-c3ccccc3)n2)C1=O (configuration not stated)	DAX1 inh-1 4.8
COc1ccccc1NS(=O)(=O)c1cccc(NC(=O)c2[nH]c(C)c(C(C)=O)c2C)c1	none

Source: PubChem BioAssay (The Scripps Research Institute Molecular Screening Center)
